Results on 41 compounds are retold here after ChEMBL document CHEMBL2218924, “A broad activity screen in support of a chemogenomic map for kinase signalling research and drug discovery” (Biochem J, 2013).

Assay [1] deals with T1, Serine/threonine-protein kinase Sgk2 (Homo sapiens) (UniProt Q9HBY8).
T1 sequence (whole entry): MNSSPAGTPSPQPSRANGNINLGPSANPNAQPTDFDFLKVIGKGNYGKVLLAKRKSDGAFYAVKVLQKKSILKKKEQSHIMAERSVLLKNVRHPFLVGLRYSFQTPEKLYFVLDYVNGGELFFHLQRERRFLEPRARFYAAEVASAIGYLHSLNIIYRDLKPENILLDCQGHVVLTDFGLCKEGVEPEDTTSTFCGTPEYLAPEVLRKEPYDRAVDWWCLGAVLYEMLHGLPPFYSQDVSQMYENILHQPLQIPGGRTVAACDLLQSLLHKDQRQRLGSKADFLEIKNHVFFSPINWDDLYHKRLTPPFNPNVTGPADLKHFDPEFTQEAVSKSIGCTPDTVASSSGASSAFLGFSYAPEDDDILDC
To be noted: at 10 µM.

In assay [2] the target is T2, Serine/threonine-protein kinase Sgk3 (Homo sapiens) (UniProt Q96BR1).
T2 sequence (whole entry): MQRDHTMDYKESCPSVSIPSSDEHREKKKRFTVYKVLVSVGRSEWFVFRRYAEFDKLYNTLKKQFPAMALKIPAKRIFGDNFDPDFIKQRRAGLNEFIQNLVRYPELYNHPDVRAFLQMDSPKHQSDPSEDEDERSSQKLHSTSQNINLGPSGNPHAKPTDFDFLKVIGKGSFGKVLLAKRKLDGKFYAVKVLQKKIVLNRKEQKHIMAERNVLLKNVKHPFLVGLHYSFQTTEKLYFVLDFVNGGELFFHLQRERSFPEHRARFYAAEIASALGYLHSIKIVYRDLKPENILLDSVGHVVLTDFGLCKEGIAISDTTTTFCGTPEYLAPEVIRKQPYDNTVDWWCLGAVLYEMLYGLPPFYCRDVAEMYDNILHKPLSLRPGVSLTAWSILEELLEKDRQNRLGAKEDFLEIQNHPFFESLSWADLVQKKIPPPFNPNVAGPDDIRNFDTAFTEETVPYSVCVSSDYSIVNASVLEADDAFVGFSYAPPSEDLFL
To be noted: at 1 µM.

The target of assay [3] is T2, Serine/threonine-protein kinase Sgk3 (Homo sapiens). To be noted: at 10 µM.
Assay [4] addresses Serine/threonine-protein kinase SIK1 (Homo sapiens) (UniProt P57059). The conditions noted are these: at 1 µM.
For assay [5] the target is unchanged. The conditions noted are these: at 10 µM.
Assay [6] concerns the target SRSF protein kinase 1 (Homo sapiens) (UniProt Q96SB4). To be noted: at 10 µM.
In assay [7] the target is T1, Serine/threonine-protein kinase Sgk2 (Homo sapiens). The conditions noted are these: at 1 µM.
Assay [8] addresses SRSF protein kinase 1 (Homo sapiens) (UniProt Q96SB4). The conditions noted are these: at 1 µM.
Assay [9] has as its target SRSF protein kinase 2 (Homo sapiens) (UniProt P78362). To be noted: at 1 µM.
Assay [10] has the same target. To be noted: at 10 µM.

As a reminder, the residual activity is the signal under treatment as a percentage of the control signal.

Sequence of Serine/threonine-protein kinase SIK1 (Homo sapiens) (P57059 whole entry): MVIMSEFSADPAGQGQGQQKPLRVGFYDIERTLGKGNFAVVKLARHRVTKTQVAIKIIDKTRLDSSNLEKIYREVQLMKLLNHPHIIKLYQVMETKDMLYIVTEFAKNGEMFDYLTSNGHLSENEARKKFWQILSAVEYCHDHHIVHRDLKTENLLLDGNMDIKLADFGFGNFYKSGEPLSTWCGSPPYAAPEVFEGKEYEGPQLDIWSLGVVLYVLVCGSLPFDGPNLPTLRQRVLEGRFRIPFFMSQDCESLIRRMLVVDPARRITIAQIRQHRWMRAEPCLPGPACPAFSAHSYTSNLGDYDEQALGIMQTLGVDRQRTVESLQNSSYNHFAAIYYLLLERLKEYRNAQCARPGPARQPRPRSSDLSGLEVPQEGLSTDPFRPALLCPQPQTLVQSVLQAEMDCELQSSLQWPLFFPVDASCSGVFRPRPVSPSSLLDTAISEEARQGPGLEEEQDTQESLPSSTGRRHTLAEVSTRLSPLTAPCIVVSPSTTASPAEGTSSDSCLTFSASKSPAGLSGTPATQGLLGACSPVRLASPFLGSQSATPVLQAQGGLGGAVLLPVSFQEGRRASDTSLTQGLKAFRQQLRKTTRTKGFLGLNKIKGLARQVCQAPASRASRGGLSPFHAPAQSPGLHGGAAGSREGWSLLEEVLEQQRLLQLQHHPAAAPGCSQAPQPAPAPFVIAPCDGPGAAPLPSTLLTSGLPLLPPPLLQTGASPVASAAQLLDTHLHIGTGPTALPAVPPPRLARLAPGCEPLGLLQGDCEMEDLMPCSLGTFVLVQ
Sequence of SRSF protein kinase 2 (Homo sapiens) (P78362 whole entry, looked up): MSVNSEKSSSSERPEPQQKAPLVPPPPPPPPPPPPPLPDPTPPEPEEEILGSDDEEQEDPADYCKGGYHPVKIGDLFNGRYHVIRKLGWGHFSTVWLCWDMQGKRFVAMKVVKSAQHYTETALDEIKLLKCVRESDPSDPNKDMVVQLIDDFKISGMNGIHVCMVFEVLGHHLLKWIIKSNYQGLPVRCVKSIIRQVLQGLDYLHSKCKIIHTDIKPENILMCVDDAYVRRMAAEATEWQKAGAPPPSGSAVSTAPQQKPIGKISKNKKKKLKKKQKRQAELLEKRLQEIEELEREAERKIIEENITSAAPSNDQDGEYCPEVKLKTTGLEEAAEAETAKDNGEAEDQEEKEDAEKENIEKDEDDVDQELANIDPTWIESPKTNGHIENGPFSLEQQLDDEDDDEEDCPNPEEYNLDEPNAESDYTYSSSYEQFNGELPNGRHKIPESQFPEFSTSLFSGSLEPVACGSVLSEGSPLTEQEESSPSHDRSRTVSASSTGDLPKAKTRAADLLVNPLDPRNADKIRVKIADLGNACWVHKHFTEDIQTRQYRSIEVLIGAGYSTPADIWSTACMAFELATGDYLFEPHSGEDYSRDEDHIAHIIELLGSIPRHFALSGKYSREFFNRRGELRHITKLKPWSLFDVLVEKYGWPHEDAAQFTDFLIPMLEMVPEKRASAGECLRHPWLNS
Sequence of SRSF protein kinase 1 (Homo sapiens) (Q96SB4 whole entry): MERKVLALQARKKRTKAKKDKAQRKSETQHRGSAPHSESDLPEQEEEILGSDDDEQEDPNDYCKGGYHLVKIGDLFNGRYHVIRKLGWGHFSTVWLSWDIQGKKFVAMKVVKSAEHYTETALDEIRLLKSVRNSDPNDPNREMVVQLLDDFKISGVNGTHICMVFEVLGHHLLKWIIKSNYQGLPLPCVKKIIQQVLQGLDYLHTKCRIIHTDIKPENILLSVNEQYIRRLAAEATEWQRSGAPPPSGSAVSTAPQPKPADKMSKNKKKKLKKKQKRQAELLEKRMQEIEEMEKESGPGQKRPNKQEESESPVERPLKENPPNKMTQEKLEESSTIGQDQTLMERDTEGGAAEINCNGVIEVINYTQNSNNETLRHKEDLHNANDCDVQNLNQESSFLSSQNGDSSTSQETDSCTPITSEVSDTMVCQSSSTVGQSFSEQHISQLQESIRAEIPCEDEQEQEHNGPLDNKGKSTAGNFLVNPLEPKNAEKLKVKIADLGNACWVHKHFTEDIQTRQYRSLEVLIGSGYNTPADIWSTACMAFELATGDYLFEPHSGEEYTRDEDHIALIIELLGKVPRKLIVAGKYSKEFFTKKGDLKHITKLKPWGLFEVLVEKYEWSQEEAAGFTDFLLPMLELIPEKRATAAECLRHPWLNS

With `COc1ccc2c(c1)/C(=C/c1cnc[nH]1)C(=O)N2`, the residual activity in assay [1] amounted to 32%; in assay [2], 100%; in [3] it was 53%; in [4], 145%; in assay [5], 48%; in [6], 98%.
As for `CCCCc1c(-c2ccc(O)cc2)[nH]c2nccnc12`, the residual activity in [2] was determined as 98%.
Turning to `O=c1[nH]c2ccccc2n1C1CCN(Cc2ccc(-c3nc4cc5[nH]cnc5cc4nc3-c3ccccc3)cc2)CC1`, the residual activity in [7] came out at 100%; in [1] it was 74%; in assay [2], 94%; in assay [3] it was 81%; in [4] it was 115%; in [5], 44%. The residual activity is 80% in assay [8], 97% in assay [6], 99% in [9] and 80% in assay [10].
Regarding `O=C1Nc2cc(Br)ccc2/C1=C1/Nc2ccccc2/C1=N\O`, the residual activity in [2] was 86%.
`CC(C)(C)c1cc(C=C(C#N)C#N)cc(Br)c1O`: the residual activity stood at 98% in [7]; 70% in assay [1]; 103% in assay [4]; 139% in assay [5]; 114% in assay [8]; 105% in assay [9]. Moreover, the residual activity in [10] stood at 81%.
Consider `c1cc(-c2cnn3cc(-c4ccc(OCCN5CCCCC5)cc4)cnc23)ccn1`, for which the residual activity in assay [7] is 81%; in assay [1] it was 48%; in assay [3], 78%; in assay [4] it was 43%; in [5], 9%.
Turning to `O=C1NC(=O)c2cc(Nc3ccc(F)cc3)c(Nc3ccc(F)cc3)cc21`, in assay [2], the residual activity stood at 96%.
Still for that read-out and setting: the value for `COc1cc2nccc(Oc3ccc(NC(=S)NC(=O)c4ccccc4C)cc3)c2cc1OC` was 97%.
On the same count and under the same terms, the value for `CN(C)CCCn1cc(C2=C(c3c[nH]c4ccccc34)C(=O)NC2=O)c2ccccc21` was 101%; that for `O=c1cc(-c2cccc3c2Sc2ccccc2S3)oc(N2CCOCC2)c1` was 101%; that for `O=c1cc(N2CCOCC2)oc2c1ccc1ccccc12` was 97%.
For `Oc1ccc(-c2nc(-c3ccc(F)cc3)c(-c3ccncc3)[nH]2)cc1`, the residual activity in [2] was 109%.
Take `COc1ccc2c(c1)c(C1=C(c3c[nH]c4ccccc34)C(=O)NC1=O)cn2CCCN(C)C`: in [2], the residual activity was 96%.
Still for that read-out and setting: the value for `Oc1ccc(Nc2nc(-c3ccc(Cl)cc3)cs2)cc1` was 112%; that for `NCCNc1ncc(C(N)=O)c(Nc2cccc(C(F)(F)F)c2)n1` was 82%.
For `Cn1nc2c3c(cccc31)C(=O)c1ccccc1-2`, the residual activity in assay [2] is 79%.
For the compound `CC(C)n1cnc2/c(=N/c3cccc(Cl)c3)nc(NCCO)[nH]c21`, in [2], the residual activity amounted to 107%.
With `Cn1cnc2cc3c(Nc4cccc(Br)c4)ncnc3cc21`, the residual activity in [2] amounted to 107%.
`Cn1sc(=O)n(Cc2ccccc2)c1=O`: the residual activity in assay [2] is 99%.
Same read-out and setting: the value for `Oc1c2ccccc2c2c3c(cccc13)N=N2` was 85%; that for `COc1ccc(S(=O)(=O)N(CCO)c2ccccc2CN(C)C/C=C/c2ccc(Cl)cc2)cc1` was 98%; that for `O=C(Nc1cccc(Nc2nccc(Nc3cccc(C(F)(F)F)c3)n2)c1)C1CC1` was 126%.
Turning to `CC#CC(=O)Nc1cc2c(Nc3ccc(F)c(Cl)c3)ncnc2cn1`, in assay [2], the residual activity amounted to 102%.
`CCN(CC)CCNC(=O)c1c(C)[nH]c(/C=C2\C(=O)Nc3ccc(Cl)cc32)c1C`: the residual activity in [2] stood at 115%.
Regarding `N/C(=N\[N+](=O)[O-])N/N=C\c1ccc(-c2cccc([N+](=O)[O-])c2)o1`, the residual activity came out at 127% in assay [2], 81% in [3], 99% in assay [9] and 88% in [10].
`Cn1cc(/C=C2\C(=O)Nc3ccc(S(N)(=O)=O)cc32)c2ccccc21`: in [2], the residual activity turned out to be 112%.
For `O=C1NC(=O)/C(=C\c2ccc3nccnc3c2)S1`, the residual activity in assay [2] came to 114%.
`CCc1nc(-c2ccc(OC)cc2)[nH]c1-c1ccncc1`: the residual activity in [2] was 115%; in assay [3], 79%; in [4], 139%; in assay [9], 102%; in assay [10], 74%.
Regarding `Oc1n[nH]c2nnc(-c3c(-c4ccccc4)nn4ccccc34)cc12`, the residual activity in assay [2] is 92%.
On the same count and under the same terms, next, `CO[C@H]1[C@@H](OC)C[C@H](C)[C@@H](OC)C2=CC(=O)C=C(NC(=O)/C(C)=C/C=C/[C@H](OC)[C@@H](OC(N)=O)/C(C)=C/[C@@H]1C)C2=O`: 95%.
Turning to `CC(C)[C@H](CO)Nc1nc(Nc2cccc(Cl)c2)c2ncn(C(C)C)c2n1`, the residual activity in assay [3] is 97%; in assay [4], 85%; in [5], 16%; in assay [8] it was 52%; in [6], -1%; in assay [9], 32%. In assay [10], the residual activity came out at 2%.
Consider `Cc1cncc2cccc(S(=O)(=O)N3CCCN(C(=O)CN)C[C@H]3C)c12`, for which, in assay [2], the residual activity was 93%.
Still for that read-out and setting: the value for `Cc1ccc(NC2=CC(=O)c3sc(C)nc3C2=O)cc1` was 96%.
The same measure, in the same setting: the value for `CC(=O)O/N=C1\C(=C2\C(=O)Nc3cc(Br)ccc32)Nc2ccccc21` was 114%.
Consider `O=C1c2ccccc2-c2nc3nnnn3nc21`, for which the residual activity in assay [8] amounted to 107%; in [6], 111%; in [10] it was 101%.
`O=C1NC(=O)c2c1c1c3ccccc3[nH]c1c1[nH]c3cc(Br)ccc3c21`: in [2], the residual activity is 96%.
Regarding `c1ccc2c(-c3ccncc3)c[nH]c2c1`, the residual activity in assay [2] came to 101%.
On the same count and under the same terms, next, `O=Nc1c(-c2c(O)[nH]c3ccccc23)[nH]c2ccccc12`: 89%; `COc1cc2ncnc(Nc3ccc(Oc4ccccc4)cc3)c2cc1OC`: 110%.
In the case of `COc1cc(OC)c(/C=C2\C(=O)Nc3ccccc32)c(OC)c1`, the residual activity in assay [2] turned out to be 92%; in [3], 84%; in assay [4] it was 106%; in [5] it was 93%; in assay [9], 104%; in assay [10], 86%.
With `O=[N+]([O-])c1ccc(-c2nc(-c3ccc(F)cc3)c(-c3ccncc3)[nH]2)cc1`, the residual activity in [2] is 111%.
